Assays:
Settings in all cases: concentration: 1 μM, replicates: in singlicate; n = 1
PDGFRB = tested on: PDGFRB
PDPK1 = tested on: PDPK1
PFTAIRE2 = tested on: PFTAIRE2
PFTK1 = tested on: T1, PFTK1
T1 construct: gene CDK14

PHKG1 = tested on: PHKG1
PHKG2 = tested on: PHKG2
PIK3C2B = tested on: PIK3C2B
PIK3C2G = tested on: PIK3C2G
PIK3CA = tested on: PIK3CA
PIK3CB = tested on: PIK3CB
PIK3CD = tested on: PIK3CD
PIK3CG = tested on: PIK3CG
PIK4CB = tested on: T2, PIK4CB
T2 construct: gene PI4KB

PIKFYVE = tested on: PIKFYVE
PIM1 = tested on: PIM1
PIM2 = tested on: PIM2
PIM3 = tested on: PIM3
PIP5K1A = tested on: PIP5K1A
PIP5K1C = tested on: PIP5K1C
PIP5K2B = tested on: PIP5K2B
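Note: KINOMEscan kinase panel screen.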

SMILES | %Inh (PDGFRB) [%] | %Inh (PDPK1) [%] | %Inh (PFTAIRE2) [%] | %Inh (PFTK1) [%] | %Inh (PHKG1) [%] | %Inh (PHKG2) [%] | %Inh (PIK3C2B) [%] | %Inh (PIK3C2G) [%] | %Inh (PIK3CA) [%] | %Inh (PIK3CB) [%] | %Inh (PIK3CD) [%] | %Inh (PIK3CG) [%] | %Inh (PIK4CB) [%] | %Inh (PIKFYVE) [%] | %Inh (PIM1) [%] | %Inh (PIM2) [%] | %Inh (PIM3) [%] | %Inh (PIP5K1A) [%] | %Inh (PIP5K1C) [%] | %Inh (PIP5K2B) [%]
N#Cc1ccc(Oc2ccc(Nc3ncnc4cc[nH]c34)cc2Cl)cc1 | 31 | 1 | 11 | 17 | 5 | 18 | 0 | 28 | 5 | 11 | 36 | 0 | 0 | 7 | 20 | 6 | 29 | 0 | 0 | 11
CCC(CC)(CC)n1cnc2c(N)ncnc21 [SKF-97620] | 0 | 0 | 0 | 0 | 0 | 0 | 0 | 9 | 6 | 27 | 22 | 5 | 40 | 33 | 0 | 6 | 5 | 30 | 9 | 0
Cl.Cn1ccc(-c2cccc(Nc3ccnc4cc(-c5nccs5)ccc34)c2)n1 [GW525701] | 40 | 0 | 0 | 5 | 0 | 0 | 0 | 0 | 0 | 0 | 0 | 0 | 0 | 30 | 12 | 0 | 0 | 48 | 36 | 14
Cl.Fc1ccccc1COc1ccc(Nc2ncnc3ccc(-c4nnc(C(F)(F)F)o4)cc23)cc1Cl [GW424170] | 20 | 0 | 6 | 0 | 0 | 7 | 0 | 0 | 0 | 0 | 0 | 0 | 0 | 0 | 0 | 0 | 0 | 66 | 36 | 7
Nc1nc(-c2ccc3c(N)n[nH]c3c2)cc(N2CCC[C@@H](C(=O)Nc3ccccc3)C2)n1.O=C(O)C(F)(F)F.O=C(O)C(F)(F)F [GSK2288359] | 31 |  | 18 | 16 | 0 | 2 | 1 | 42 | 4 | 0 | 31 | 13 | 6 | 4 | 20 | 0 | 5 | 0 | 30 | 8
Oc1ccc2ncnc(Nc3ccc(OCc4ccccc4)cc3)c2c1 [GI262866] | 21 | 0 | 13 | 29 | 0 | 0 | 0 | 0 | 0 | 0 | 5 | 0 | 1 | 0 | 0 | 0 | 33 | 0 | 19 | 19
Clc1cc(Nc2ncnc3cc[nH]c23)ccc1OCc1ccccn1 | 38 | 0 | 5 | 10 | 0 | 0 | 15 | 43 | 8 | 15 | 25 | 4 | 34 | 0 | 5 | 10 | 22 | 30 | 0 | 0
C[C@H]1CC[C@@H](C(=O)Nc2ccccc2)CN1c1cc(-c2ccc3c(N)n[nH]c3c2)nc(N)n1 [GSK2283293] | 11 | 25 | 15 | 11 | 0 | 0 | 0 | 0 | 0 | 0 | 0 | 0 | 0 | 0 | 13 | 0 | 0 | 0 | 19 | 24
Nc1nccc2scc(-c3ccc4c(c3)CCN4C(=O)Cc3cc(F)ccc3F)c12 [GSK2587663] | 35 | 0 | 15 | 15 | 4 | 0 | 0 | 0 | 0 | 0 | 0 | 0 | 0 | 0 | 0 | 0 | 0 | 0 | 49 | 13
O=C(c1ccc(-c2cc(-c3c[nH]nc3-c3ccccn3)ccn2)cc1)N1CCCC1 [GW792479] | 4 | 0 | 6 | 0 | 0 | 19 | 0 | 5 | 0 | 0 | 0 | 0 | 4 | 19 | 100 | 21 | 8 | 0 | 14 | 0
CN1CCC(n2cnc(-c3ccc(F)cc3)c2-c2ccnc(NC3CCNCC3)n2)CC1 [SB-229482] | 29 | 0 | 17 | 0 | 0 | 16 | 0 | 0 | 0 | 37 | 0 | 34 | 31 | 40 | 1 | 0 | 2 | 0 | 0 | 0
Cc1ccc(NC(=O)c2cccc(C#N)c2)cc1-c1ccc(C(=O)Nc2ccncc2)cc1 [GSK1398463] | 100 | 17 | 13 | 27 | 2 | 0 | 5 | 4 | 6 | 0 | 1 | 0 | 11 | 0 | 9 | 0 | 0 | 0 | 38 | 23
CNc1nccc(-c2c(-c3ccc(F)cc3)ncn2C2CCN(C)CC2)n1 [SB-222903] | 17 | 0 | 0 | 0 | 0 | 0 | 0 | 0 | 0 | 0 | 0 | 0 | 0 | 9 | 1 | 0 | 0 | 36 | 0 | 0
C[C@@H]1CCN(C(=O)CO)C[C@@H]1N(C)c1ncnc2[nH]ccc12 | 14 | 0 | 0 | 0 | 4 | 0 | 0 | 3 | 0 | 0 | 5 | 0 | 0 | 48 | 0 | 0 | 0 | 16 | 0 | 0
CSc1nn2c(=O)cc(N3CCOCC3)nc2n1Cc1cccc(Cl)c1Cl [GSK2347225] | 24 | 0 | 45 | 20 | 0 | 0 | 80 | 33 | 15 | 100 | 85 | 56 | 0 | 37 | 8 | 0 | 0 | 0 | 27 | 4
COc1ccc(-c2oc3ncnc(N)c3c2-c2ccc(OC)cc2)cc1 [SB-589132] | 41 | 0 | 17 | 0 | 0 | 0 | 0 | 10 | 0 | 0 | 4 | 10 | 10 | 23 | 0 | 0 | 0 | 48 | 54 | 11

Reference: publication PMC5540273 (PLoS ONE, 2017)
